# Screening data (PubChem)
# The list is not random: actives were taken first. Their share in the collection is about 2.8%.
# TROY NFkB inh: inhibitors of TROY-dependent NF-kB signaling; hit rate 0.98% among 360,000; inhibition, % at 10 µM; AID 1347056; Q293 LMP1-TROYcd NF-kB luciferase reporter, 4 h;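 active = compounds whose plate-normalised and pattern-corrected inhibition of the luciferase reporter signal at the single screening dose is 50% or more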
# PAX8 reporter: inhibitors of PAX8 transcriptional activity in RMG-I cells; RMG-I TPO-luciferase reporter, SteadyGlo, 24 h; inhibition, % at 12.6 µM; hit rate 1.2% among 360,000;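 active = mean replicate inhibition at least 60% with every replicate also reaching 60%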;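 note: luciferase light reporting Pax8 driven TPO promoter activity; plate controls were median of neutral control wells for no effect and mitoxantrone controls for full effect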
# EWS-Fli block: inhibitors of EWS/Fli oncoprotein transcriptional activity | A673 NR0B1-luciferase reporter, viability-normalised | inhibition, % at 12.6 µM | hit rate 0.67% among 350,000 | AID 651661;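 active = mean inhibition of at least 50% after viability correction, with every replicate also passing that limit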;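 note: firefly luciferase signal divided by Alamar Blue viability fluorescence both relative to DMSO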
# LGR2 inh: blocks bursicon-induced cAMP signaling via Drosophila LGR2; inhibition, % at 9.99 µM; HEK293 LGR2, CRE-luciferase, bursicon-stimulated, 4 h; hit rate 0.35% among 380,000;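 active = drop in luminescence signal, shown as inhibition above about 50% in the replicate tests, limit read from the data, passing the limit was not always enough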;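 note: agonist challenge used bursicon conditioned medium at about half maximal strength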
# TWEAK Fn14 block: blocks TWEAK-Fn14 interaction in a reporter cell assay; AID 1159606; TWEAK-stimulated Fn14 reporter cells, luciferase luminescence, 8 h; inhibition, % at 10 µM; hit rate 2% among 360,000; in the data active = inhibition above about 50%
# Active calls of the source: *; ? = inconclusive; nt = no result given.
SMILES,TROY NFkB inh,PAX8 reporter,EWS-Fli block,LGR2 inh,TWEAK Fn14 block
C=C(C)[C@@H]1C2=CC(C(=O)OC)=C(C[C@H](C(=C)C)[C@H]3O[C@H]3C3=C[C@H]1OC3=O)O2,2,nt,57*,nt,72*
Cc1c(/C(O)=C2\C(=O)C(=O)N(CCN(C)C)C2c2ccccc2)cnn1-c1ccccc1 (stereo not given),44,-41,7,nt,57*
COc1ccc2cc(C(N)=O)c(=Nc3ccccc3)oc2c1,14,-186,-33,-63,72*
C[C@@H]1CN([C@@H](C)CO)C(=O)c2cc(NS(=O)(=O)c3ccccc3)ccc2O[C@@H](C)CCCCO[C@H]1CN(C)S(=O)(=O)c1cn(C)cn1,nt,-3,-9,-13,nt
Cc1ccc(S(=O)(=O)Nc2ccc3c(c2)CC(=O)N([C@@H](C)CO)C[C@H](C)[C@@H](CN(C)Cc2ccc(Cl)c(Cl)c2)O3)cc1,nt,35,7,-9,nt
C[C@@H]1CCCCO[C@H](CN(C)Cc2ccc(C(=O)Nc3ccccc3N)cc2)[C@@H](C)CN([C@H](C)CO)C(=O)c2cc(NS(=O)(=O)c3ccccc3)ccc2O1,nt,22,-4,12,nt
Cc1csc(NC(=O)c2cc3c(s2)-c2ccccc2OC3)n1,11,-85,-38,-88,36
COc1cccc(S(=O)(=O)N2C[C@H](O)COC[C@@H]3O[C@@H](CC(=O)Nc4ccccc4)CC[C@H]32)c1,nt,1,9,3,nt
CN(CC1CCCO1)S(=O)(=O)c1ccc(C(=O)Nc2ccc3c(c2)OCO3)cc1 (stereo not given),4,-9,5,-6,-13
O=C(C[C@H]1C=C[C@@H](NS(=O)(=O)c2ccc(F)cc2)[C@@H](CO)O1)NCCc1ccncc1,nt,-33,-1,-1,nt
CC(C)N=C(NC#N)SCc1ccccc1F,3,nt,-2,9,15
O=C(Cn1c(=O)oc2ccccc21)Nc1ccc(Br)cc1,-1,7,-11,-10,2
O=C(NC12CC3CC(CC(C3)C1)C2)c1ccc(-c2cccc(Cl)c2)o1,73*,-183,nt,-33,68*
O=C(/C=C/Nc1ccc(F)cc1F)c1ccco1,-13,-36,65*,?,73*
CN(C)c1ccc(NC(=O)c2cccc(C(=O)Nc3ccc(N(C)C)cc3)n2)cc1,11,nt,nt,-15,51*
Cc1noc(C)c1NC(=O)N(C)C[C@H]1Oc2c(NC(=O)Nc3ccc4c(c3)OCO4)cccc2C(=O)N([C@@H](C)CO)C[C@@H]1C,nt,nt,-8,-11,nt
C[C@H](CO)N1C[C@H](C)[C@@H](CN(C)CC2CCOCC2)Oc2cc(-c3cccnc3)ccc2S1(=O)=O,nt,10,7,-10,nt
C[C@@H]1CN([C@H](C)CO)C(=O)c2cc(NC(=O)Nc3ccc(C(F)(F)F)cc3)ccc2O[C@@H](C)CCCCO[C@H]1CN(C)S(=O)(=O)c1ccccc1,nt,96*,12,-2,nt
O=C1C=CC(=O)N1CCCCCCCCCCN1C(=O)C=CC1=O,30,68*,37,12,27
CCc1ccc(CNC(=O)c2cc3c(C)nc4ccccc4c3o2)cc1,45,4,13,15,58*
C[C@H](O)C#Cc1cnc2c(c1)C(=O)N([C@H](C)CO)C[C@H](C)[C@H](CN(C)CC1CCOCC1)O2,nt,4,9,7,nt
O=C(C[C@H]1CC[C@H]2[C@@H](COC[C@H](O)CN2C(=O)Nc2ccccc2)O1)NCCCN1CCOCC1,nt,2,-10,-3,nt
COc1cccc(C(=O)Nc2ccc3c(c2)OC[C@@H](C)N(CC2CC2)C[C@H](C)[C@@H](OC)CN(C)C3=O)c1,nt,nt,5,-4,nt
Cn1c(N)c(C(C[N+](=O)[O-])c2ccccc2Cl)c(=O)n(C)c1=O (stereo not given),12,-12,5,nt,99*
COc1ccc(N2CCN(S(=O)(=O)c3cccc4cccnc34)CC2)cc1,-3,0,1,-15,3
SMILES,TROY NFkB inh,PAX8 reporter,EWS-Fli block,LGR2 inh,TWEAK Fn14 block
O=C(/C=C/c1c[nH]c2ccccc12)c1ccccc1,-102,-211,nt,-70,30
COc1ccc2c3c(n(C)c2c1)[C@H](CO)N(C(=O)NC(C)C)CC31CCN(CC2CCCCC2)CC1,nt,nt,8,-4,nt
O=C(C[C@H]1C=C[C@H](NC(=O)c2cccc(F)c2)[C@H](CO)O1)NCc1ccc(Oc2ccccc2)cc1,nt,nt,17,-3,nt
CCn1nccc1C(=O)Nc1ccc(Cl)cc1Cl,4,nt,nt,-19,55*
Cc1cccc(C(=O)Oc2ccc(/C=N/NC(=O)c3ccccc3O)cc2)c1,48,104*,-6,-11,-1
Cc1cc(C(=O)OCC(=O)NC2CCCC(C)C2C)c(C)o1 (stereo not given),14,-3,8,-20,7
Cc1ccc(-n2nc3c(N4CCC(C(=O)NCCc5cccs5)CC4)nnc(C)c3c2C)cc1,2,71*,nt,-2,-4
N#C[C@H]1[C@H](c2ccccc2C2=CCCCC2)[C@@H](CO)N1S(=O)(=O)c1ccccc1,nt,-23,4,68*,nt
C[C@H]1CN([C@@H](C)CO)C(=O)c2cccc(NC(=O)CCCCCC(=O)Nc3ccccc3N)c2O[C@H]1CN(C)S(=O)(=O)c1ccc(Cl)cc1,nt,nt,39,2,nt
O=C(Nc1ccc(F)cc1)N1CCCCN2[C@@H](CO)[C@@H](c3ccc(-c4cccc(F)c4)cc3)[C@@H]2C1,nt,106*,72*,-10,nt
C[C@H]1CN([C@@H](C)CO)C(=O)Cc2cc(NC(=O)CCC(F)(F)F)ccc2O[C@H]1CN(C)Cc1ccc2c(c1)OCO2,nt,63*,-10,7,nt
COc1cccc(S(=O)(=O)Nc2ccc3c(c2)C(=O)N(C)C[C@H](OC)[C@@H](C)CN(Cc2ccccc2F)[C@@H](C)CO3)c1,nt,65*,6,10,nt
CC1=NC(=O)C(N=Nc2ccccc2)N1c1ccccc1 (stereo not given),-13,nt,nt,nt,-15
CN(Cc1ccccc1)C(=O)c1cccc(NC(=O)Cc2ccc(NC(=O)C3CCN(C(=O)CCc4ccccc4)CC3)cc2)c1,57*,37,25,18,85*
COc1ccc(OC)c2c(C)cc(N3CCCCCC3)nc12,-4,15,1,12,103*
CN(C)CCCN(C(=O)COc1ccc(Cl)cc1)c1nc2cc3c(cc2s1)OCO3,-59,7,61*,2,-9
COc1cccc(CNc2nc3cc(-c4cccc(C(F)(F)F)c4)sc3c(=O)n2C)c1OC,10,17,18,-3,38
CCOC(=O)Cc1ccc(Nc2nc(NCc3ccccc3)nc3ccsc23)cc1,57*,-9,8,-4,93*
O=C(Nc1ccc(N2CCN(C(=O)c3ccc(Cl)cc3)CC2)cc1)c1cc2ccccc2o1,69*,nt,nt,?,90*
O=C(O)c1ccccc1-c1ccccc1C(=O)Nc1ccc(F)cc1,0,2,5,11,1
Cc1noc(C)c1NC(=O)N(C)C[C@H]1OCCCC[C@@H](C)Oc2ccc(NC(=O)CCC(F)(F)F)cc2C(=O)N([C@@H](C)CO)C[C@H]1C,nt,6,-8,-18,nt
